In PubChem BioAssay (NCATS):
Activity calls are given as the source filed them. A call without a number means that no potency is given here. Calls come from the whole dose curve; as a rule, active = well fitted cell-killing curve with a large enough effect; inconclusive = small, poorly fitted or top-dose-only effect, or effect the other way; inactive = flat fitted curve, though single readings scatter.
Potency is the fitted concentration of half-maximal effect.

Assay: MultiTox-Fluor Cytotoxicity Assay - LYMP1-003 - Dead Cells (AID 961);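 note: cells exposed to compound for 16 h at 37 °C; nearly all actives have a fitted effect of over 70% in size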
Conditions: LYMP1-003 lymphoblastoid cells, dead-cell protease fluorescence; series mostly up to 92.2 µM
Excerpt: NIH Chemical Genomics Center [NCGC]
NIH Molecular Libraries Screening Centers Network [MLSCN]
National Institutes of Environmental Health Sciences [NIEHS]
National Toxicology Program [NTP]
We have developed a 1536-well cell-based assay for quantitative high throughput screening (qHTS) against a number of cell lines to determine in vitro cytotoxicity of small molecules. This particular assay uses a human lymphoblastoid cell line (LYMP1-003) purchased from Coriell Institute.
NCGC Assay Protocol Summary:
The MultiTox-Fluor Cytotoxicity Assay (Promega) is a homogeneous method to simultaneously measure the relative number of live and dead cells in culture by detecting changes in cell membrane integrity. There are two fluorogenic peptide substrates in the assay reagent. Viable cells are determined when the cell-permeant substrate (GF-AFC) enters the cell and is cleaved by protease from live cells resulting in liberated fluorophore. This live-cell protease activity restricted to viable cells is proportional to cell number. The dead cells are determined by using fluorogenic cell-impermeant peptide substrate (bis-AAF-R110) which cleaved by dead cell proteases leaking from damaged cell membrane.
Using the MultiTox-Fluor Cytotoxicity Assay, the relative number of dead cells was measured in the lymphoblastoid cell line with complete culture medium following compound treatment for 16 hours. The assay was performed in opaque black Kalypsys 1536-well plates. In the screen, tetraoctylammonium bromide was used as positive control. Library compounds were measured for their ability to cause acute toxicity in the cell line, as reflected by an increase in dead cell protease activity, in a concentration-dependent manner. Data were normalized to the controls for basal activity (DMSO only) and 100% stimulation (15 uM tetraoctylammonium bromide). AC50 values were determined from concentration-response data modeled with the standard Hill equation.
qHTS protocol for MultiTox-Fluor Cytotoxicity assay
[Step] [Parameter] [Value] [Description]
1. Reagent; 5 uL; 2500 lymphoblastoid cells/well
2. Time; 5 hr; 37 C incubation
4. Controls; 23 nL; Tetraoctylammonium bromide 6.4pM to 92 uM
5. Time; 16 hr; 37 C incubation
6. Reagent; 5 uL; MuliTox-Fluor Assay reagent
7. Time; 60 min; Room Temperature
8. Detection; dead-cell fluorescence (Ex/Em=485/520); EnVision plate reader
Keywords: cytotoxicity, lymphoblastoid cell line, fluorescence, NTPHTS, NTPHTS_NCGC, NIEHS, EPA, DSSTox, MLSMR, MLSCN, NIH Roadmap, qHTS, NCGC
With `COc1cc(-c2ccc(N=C=O)c(OC)c2)ccc1N=C=O` the Potency was “inactive”.
With `CCNC(=S)NCC` the Potency was “inactive”.
In the case of `O=C(Cl)c1ccc([N+](=O)[O-])cc1`, the Potency is reported as “inactive”.
For `Brc1cc(Br)c(Oc2cc(Br)c(Br)cc2Br)cc1Br`, the Potency was “inactive”.
With `Nc1cc([N+](=O)[O-])ccc1O` the Potency was “inactive”.
With `Oc1ccc2c(c1)OCO2` the Potency was “inactive”.
For `CCCCCCN`, the Potency was “inactive”.
For `C=CC(C)(O)CCCC(C)CCCC(C)CCCC(C)C` (stereo not given), the Potency was “inactive”.
For `Cc1ccc(N)cc1[N+](=O)[O-]`, the Potency was “inactive”.
For `CC1=C(/C=C/C(C)=C/C=C/C(C)=C/C=O)C(C)(C)CCC1`, the Potency was 50.1 µM (active).
In the case of `CC(=O)CC(=O)Nc1ccccc1`, the Potency is reported as “inactive”.
With `O=[N+]([O-])c1cccc(I)c1` the Potency was “inactive”.
With `CCN(CC)c1ccc2c(C)cc(=O)oc2c1` the Potency was “inactive”.
For `C/C(Cl)=C/CCl`, the Potency was “inactive”.
With `Cc1cc(=O)oc2cc(O)cc(O)c12` the Potency was “inactive”.
With `O=c1[nH]ncc2ccccc12` the Potency was “inactive”.
In the case of `Cc1c(N)cccc1Cl`, the Potency is reported as “inactive”.
In the case of `CC/C=C/C/C=C/C/C=C/CCCCCCCC(=O)OCC`, the Potency is reported as 50.1 µM (active).
For `c1ccc2c(c1)ccc1ccccc12`, the Potency was “inactive”.
For `c1ccncc1`, the Potency was “inactive”.
In the case of `c1cc2c3c(c1)ccc1cccc(c13)C2`, the Potency is reported as “inactive”.
With `O=C1c2ccccc2C(=O)C1(O)O` the Potency was “inactive”.
In the case of `C=CC(=O)CC`, the Potency is reported as “inactive”.
With `Cc1cccnc1` the Potency was “inactive”.
In the case of `O=[N+]([O-])c1cc(N(CCO)CCO)ccc1NCCO`, the Potency is reported as “inactive”.
For `C1CCCNCC1`, the Potency was “inactive”.
For `CCCCCCCCOc1ccc(C(=O)O)cc1`, the Potency was “inactive”.
In the case of `CCCCCCCCC1CO1` (stereo not given), the Potency is reported as “inactive”.
For `C=CC1CO1` (stereo not given), the Potency was “inactive”.
In the case of `Oc1ccc(O)c2c(O)cccc12`, the Potency is reported as “inactive”.
In the case of `Oc1cc(Cl)cc(Cl)c1Cl`, the Potency is reported as “inactive”.
In the case of `COc1ccc(C(=O)Nc2ccccc2)cc1[N+](=O)[O-]`, the Potency is reported as “inactive”.
In the case of `Cc1ccccc1OCC1CO1` (stereo not given), the Potency is reported as “inactive”.
In the case of `Nc1ccc(N=Nc2ccccc2)c(N)c1`, the Potency is reported as “inactive”.
With `CCCCCCc1ccc(-c2ccc(C#N)cc2)cc1` the Potency was “inactive”.
In the case of `O=C(O)c1ccc([N+](=O)[O-])cc1`, the Potency is reported as “inactive”.
In the case of `C=Cc1cccc(C)c1`, the Potency is reported as “inactive”.
For `O=[N+]([O-])c1ccccc1Nc1ccccc1`, the Potency was “inactive”.
In the case of `Cc1cc2nc(N)sc2cc1C`, the Potency is reported as “inactive”.
With `Nc1ccc(-c2ccc(N)c(O)c2)cc1O` the Potency was “inactive”.
